Screens deposited in PubChem by National Center for Advancing Translational Sciences (NCATS).
The full list was thinned out, with hits kept by preference.
Pf Dd2 inh: inhibitors of Plasmodium falciparum Dd2 growth | Potency, µM (titrated, usually from 28.9 µM), for the others: top-dose activity, negative = inhibition, most hits filed as inhibitors | actives 4.3% (n = 120,000) | P. falciparum Dd2 growth, SYBR Green, 72 h; active = well fitted inhibition curve with a large enough effect;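 also: plate controls were DMSO vehicle for no effect and reference drug for full effect; nearly all actives have a fitted effect of over 65% in size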
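Infected erythrocytes (Dd2, 0.3% parasitemia, 2.5% hematocrit final) are added to compound in RPMI-1640/Albumax II medium, grown 72 h at 37C in low oxygen, then lysed with saponin/Triton-X containing SYBR Green and read by fluorescence.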
The depositor's hits bear a star; i = inactive; ! = not confirmed by another sample; [ ] = another dose, or the depositor's remark. Potency is read from the fitted curve at half-maximal effect.

SMILES | Pf Dd2 inh
Cc1ccc2nc(NC(=O)Cn3nc4c(cc3=O)CCCCC4)sc2c1 | 2.7%
CN(Cc1nccn1C)Cc1c(C(=O)N2CCCCC2)nc2sccn12 | -24.5%
Cn1nnnc1SCCNCc1ccccc1Cl | -22.6%
COc1ccc(-n2nc3n(c2=O)CCN(Cc2ccc(F)cc2)C3)cc1 | 10.9%
Cc1ccc(-c2nnc(C3CN(C(=O)Cc4ccc(F)cc4)CC34CCOCC4)o2)cc1 (centres undefined) | i
Cc1cccc(C(=O)N2C(C(=O)NC3CC3)COC23CCN(C(=O)Cc2ccccc2)CC3)c1 (centres undefined) | i
CN(C)C(=O)c1ccc(OC2CCN(C(=O)C3CCCC3)CC2)nc1 | 19.4%
CCn1cc(CN2C[C@@H]3C(=O)N(Cc4ccc5c(c4)OCO5)C(=O)[C@@H]3C2)cn1 | 72.6%
CCOc1cc(CN2CCC(C(Cc3ccccc3F)N(C)C(=O)c3cccs3)CC2)ccc1O (centres undefined) | 3.98µM*
Cc1ccc(N2C(=O)N(Cc3cccc(Cl)c3)c3ccccc3S2(=O)=O)cc1 | -7.1%
COC(=O)C1CCN([C@H]2[C@@H]3OC[C@@H](O3)[C@@H](NC(=O)Nc3cccc(OC)c3)[C@@H]2O)CC1 | 5.8%
Cc1ccc(CCNc2ncnc3onc(-c4ccc(Cl)cc4)c23)cc1 | i
CCOc1ccccc1NC(=O)C1c2ccccc2C(=O)N(CCOC)C12CCCCC2 (centres undefined) | 3.98µM*
O=C(c1cnc[nH]1)N1CC(F)(F)C[C@H]1c1nc(C2CC2)no1 | 3.0%
COc1ccc(CNC(=O)c2ccc3c(c2)N(Cc2cccc(Cl)c2)C(=O)c2ccccc2S3)c(OC)c1 | 11.2µM*
O=C(NC1CC1)[C@@H]1C[C@H](Oc2ccccc2)CN1C(=O)CC1CCCC1 | 3.4%
Cc1cc(=O)n(CC(=O)Nc2ccc3c(c2)OCCO3)c(-c2ccc(Cl)cc2)n1 | i
COc1cccc(C(=O)N2CCC(N3C(=O)CCC3C(=O)NCc3ccccc3)CC2)c1C (centres undefined) | -4.7%
Cc1nc2c(c(-c3ccc(O)cc3)n1)CN(Cc1ccc(F)cc1)CC2 | -5.8%
CC(=O)Nc1ccc(CN2CCC3(CN[S+](=O)([O-])c4cnccc4O3)C2)cc1 (centres undefined) | 16.5%
COc1ccc(N2CCN(C(=O)CCc3c(C)nc4cc(-c5ccc(Cl)cc5)nn4c3C)CC2)cc1 | i
CC(C)(C)C1CCC2(CC1)NC(=O)N(CC(=O)N1CCN(c3ccccc3F)CC1)C2=O (centres undefined) | -12.8%
COCCn1c(Cn2nc3n(c2=O)CCCCC3)nnc1C1CC(N)C1 (centres undefined) | -14.6%
CC1=C[C@@H](CN(C)CCc2ccccn2)[C@H](C(C)C)C[C@H]1Cc1nnc(-c2ccccc2)o1 | 2.24µM*
COc1ccccc1OC1(C(=O)O)CCN(C(=O)C2CC23CCC3)CC1 (centres undefined) | -12.2%
SMILES | Pf Dd2 inh
CCOc1ccc2c(c1)c(=O)c(S(=O)(=O)c1ccccc1)cn2CC(=O)Nc1ccccc1OC | 11.2µM*
NCCn1cc(C(=O)N(Cc2ccccn2)CC2CCCO2)nn1 (centres undefined) | -11.2%
O=C(c1ccccc1F)N1CCC2(CC1)C(=O)NN=C2c1cccnc1 | -5.5%
CCC(=O)N1CCc2cc(Br)cc(S(=O)(=O)NCCc3ccc(C)cc3)c21 | i
CC(C)CN1C(=O)c2cccn2CC1C(=O)N1CCN(Cc2ccc3c(c2)OCO3)CC1 (centres undefined) | -24.4%
Cc1cccc(CNC(=O)c2ccc3c(c2)N(C)C2CCCN2C3=O)c1 (centres undefined) | 10µM*
COc1ccc(CN2CCOC[C@H](Oc3ccc(C(F)(F)F)cn3)C2)cc1 | -28.6%[44.1 µM]
COc1ccc2nc(C[C@@H]3C[C@@H](C(C)C)[C@H](CN4C(=O)C(C)=C(C)C4=O)C=C3C)[nH]c2c1 | i
CCc1nc(-c2c3n(c(=O)n(CC(=O)Nc4ccccc4Cl)c2=O)CCCC3)no1 | -14.6%
CCC1c2nccn2CCCN1C(=O)Cc1ccc(OC)cc1 (centres undefined) | 7.08µM*
COc1ccc(CCN2C(=O)N(c3ccc(C)cc3)C(=O)C2CC(=O)Nc2ccc(F)cc2)cc1 (centres undefined) | -19.9%
Cc1cc(C)c2c(=O)cc(C(=O)Nc3sc4c(c3C(=O)NCc3ccco3)CCCC4)oc2c1 | -2.6%
O=C(NCc1ccccc1)c1cnc2n1CCN(CC1CCCC1)CC2 | -1.2%[44.1 µM]
COC(=O)c1ccc(OCC2c3cc(OC)c(OC)cc3CCN2C(=O)c2ccccc2F)cc1 (centres undefined) | 10µM*
Cc1ccc(C(=O)N2CC[C@@H]3CN(S(C)(=O)=O)[C@@H]3C2)cc1C | 21.4%
O=C(Cc1c[nH]c2ccccc12)N[C@@H]1[C@@H]2CCO[C@@H]2[C@@H]1C1CCCC1 | -18.5%
CC(C)NC(=O)C[C@@H]1c2nc(NC(=O)C3CCCCC3)sc2C[C@@H]2[C@](C)(CO)[C@H](O)CC[C@]21C | 10µM*
Cc1ccc(C)c(-c2nc(Cn3c(=O)cc(-c4ccccc4)c4c(C)nn(C)c43)c(C)o2)c1 | 42.9%
COc1coc(CN2CCCC(CCc3ccccc3F)C2)cc1=O (centres undefined) | i
COCCc1noc([C@@H]2CC(F)(F)CN2C(=O)c2ccoc2)n1 | 0.8%
C[S+](=O)([O-])N1Cc2ccccc2CC2(CCN(Cc3ccccn3)CC2)C1 | -19.3%
CCOc1ccccc1CN1CCC2(CCN(C(=O)c3cccc(OC)c3)CC2)Oc2ccccc21 | -31.3%
Cc1occc1C(=O)N1CCCn2ccnc2C1c1cnn(C)c1 (centres undefined) | 5.9%
CC(C)c1nnc(C2CN(C(=O)c3ccc(OC(F)(F)F)cc3)CC23CCOCC3)o1 (centres undefined) | i
COc1ccc(C(=O)N(C)C2CCc3ccccc32)cc1 (centres undefined) | i
SMILES | Pf Dd2 inh
Cc1cc(Cl)cc(Cl)c1CNCC1(O)CCCNC1 (centres undefined) | 7.94µM*
Cc1ccc(CN2CCCc3nc(C)nc(-c4ccc(O)cc4)c3C2)cc1 | 2.82µM*
COc1ccc(NC(=O)[C@@H]2C[C@H](c3ccc(F)cc3)N(Cc3csc(C)n3)C2)cn1 | -20.8%[44.1 µM]
COc1ccc(CN2CCC3(CC2)Cc2ccccc2CNC3=O)cc1 | -3.3%
COC(=O)COc1ccc(C(=O)N[C@@H]2CN(C(=O)NC(C)C)CCC[C@H]2O)cc1 | 9.2%[44.1 µM]
C=CCNC(=O)C1CC(c2cccc(C)c2)CN(C(=O)NCCCC)C1 (centres undefined) | -24.6%
O=C([C@@H]1C[C@H](F)CN1C(=O)Nc1ccc(Cl)cc1)N1CCCCC1 | 23.9%
Cc1cc(N2CCC(C(=O)NCCC(C)C)CC2)n2nc(C)c(-c3ccc(Cl)cc3)c2n1 | 58.6%
Cc1ccccc1C(=O)NCc1nnc2c(-c3nc(C(C)C)no3)cccn12 | i
O=C(CN1C(=O)CCc2cc(S(=O)(=O)N3CCOCC3)ccc21)NCc1ccc(Cl)cc1 | i
CN(C)c1cccc(C(=O)NC2CCCN(c3cc(-c4ccc(F)cc4)[nH]n3)C2)c1 (centres undefined) | i
O=C1NCC2(CCN([S+](=O)([O-])c3cccs3)CC2)Oc2ccccc21 | -17.5%
O=C(NC1CCC1)C1=NO[C@@H]2CN(CCc3ccccc3)C[C@H]12 | 20.9%[44.1 µM]
COCCN1C(=O)[C@H]2CN(C(=O)c3ccncc3)C[C@H]2C1=O | -4.7%
CN1CCc2c([nH]c3ccccc23)C12CCN(S(=O)(=O)c1cccnc1)CC2 | 4.47µM*
COCCN[C@H]1[C@@H]2OC[C@@H](O2)[C@@H](NCc2ccc3c(c2)OCO3)[C@@H]1O | -19.0%[44.1 µM]
CCc1ccccc1NC(=O)C1c2ccccc2C(=O)N(CCOC)C12CCCC2 (centres undefined) | i
O=C(c1cccc(F)c1)N1CCC2(CC1)N(CC1CC1)C(=O)CS2=O (centres undefined) | 1.0%
O=C(c1ccc(CC2CCN(C(=O)c3ccccn3)CC2)cc1)N1CCOCC1 | -13.6%
CCOCCCNC(=O)c1cc2c(-c3ccc(OC)c(OC)c3)nn(C)c2s1 | i
CN1CCC(N[C@@H]2CO[C@H](CNC(=O)CC(C)(C)C)[C@H]2O)CC1 | 29.8%[44.1 µM]
COc1ccc(C2C=C(c3ccccc3)Nc3nc(NC(=O)/C=C/c4ccc(Cl)cc4)nn32)cc1 (centres undefined) | 10µM*
Cc1cccc(OCC(=O)N2CC(F)(F)C[C@H]2c2nnc(C)o2)c1 | 21.6%
